Pol beta inh = blocks human DNA polymerase beta activity | P06746 | Pol beta primer extension/strand displacement, fluorescence kinetic | Potency, µM (top dose mostly 114 µM), actives largely listed as inhibitors | 1.3% of 340,000 active | AID 485314
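Pol beta (10 nM) and compounds were preincubated 15 min at room temperature, then 50 nM substrate (final) started primer extension/strand displacement. Reads were taken at 0 and 10 min; concentration-response data were fitted to a four-parameter Hill equation.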
Pol kappa inh-1 = inhibitors of human DNA polymerase kappa; 0.53% of 400,000 active; purified Pol kappa, fluorescent DNA synthesis assay, 10 min; Potency, µM (top dose mostly 107 µM), hits mostly inhibitors; AID 588579; Q9UBT6
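Here, compound and 10 nM enzyme are combined for 15 min at room temperature; adding 50 nM substrate (final) starts DNA synthesis, tracked by fluorescence at 0 and 10 min against buffer-only wells.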
Pol eta inh-1 = inhibitors of human DNA polymerase eta | Q9Y253 | recombinant Pol eta, fluorescent DNA replication assay | Potency, µM (series often up to 114 µM), usual class: inhibitors | 1.2% of 390,000 active | AID 588591
Target sequence (Q9Y253 whole entry, looked up): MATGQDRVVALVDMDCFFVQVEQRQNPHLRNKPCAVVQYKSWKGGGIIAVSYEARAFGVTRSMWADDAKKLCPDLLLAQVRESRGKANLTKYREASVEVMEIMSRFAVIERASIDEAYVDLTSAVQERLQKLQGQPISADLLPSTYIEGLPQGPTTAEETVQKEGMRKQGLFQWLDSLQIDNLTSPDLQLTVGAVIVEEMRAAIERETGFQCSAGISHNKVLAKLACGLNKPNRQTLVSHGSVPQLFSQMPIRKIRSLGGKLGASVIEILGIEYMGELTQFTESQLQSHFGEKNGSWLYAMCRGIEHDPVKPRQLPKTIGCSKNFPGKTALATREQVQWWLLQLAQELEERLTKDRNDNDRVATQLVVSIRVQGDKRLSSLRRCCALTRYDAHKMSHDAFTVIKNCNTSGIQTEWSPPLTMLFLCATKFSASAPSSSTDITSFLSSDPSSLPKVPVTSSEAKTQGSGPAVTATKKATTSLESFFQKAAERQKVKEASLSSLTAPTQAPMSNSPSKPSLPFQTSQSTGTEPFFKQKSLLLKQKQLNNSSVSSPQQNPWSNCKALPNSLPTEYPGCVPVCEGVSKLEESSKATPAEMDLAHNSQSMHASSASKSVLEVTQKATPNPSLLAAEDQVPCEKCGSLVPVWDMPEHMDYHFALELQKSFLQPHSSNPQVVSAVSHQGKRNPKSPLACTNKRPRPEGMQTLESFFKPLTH
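Fluorescent replication assay: 50 nM final substrate added after a 15 min room-temperature compound preincubation with 10 nM enzyme. Signal taken at 0 min and again at 10 min.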
WRN helicase inh-1 = WRN helicase (human) inhibition | Q14191 | WRN helicase unwinding, fluorescent forked duplex, kinetic | Potency, µM (series often up to 114 µM), hits mostly inhibitors | 0.46% of 360,000 active | AID 651768; note: nearly all actives have a fitted effect of over 55% in size
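Screening of the MLSMR collection measured strand separation of a quenched forked DNA duplex (100 nM) by 20 nM WRN with 2 mM ATP, all final. Compounds were preincubated with enzyme 15 min at room temperature.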
Pol iota inh = blocks human DNA polymerase iota activity | Q9UNA4 | Pol iota fluorescent replication assay, 10 min | Potency, µM (top dose mostly 115 µM), usual class: inhibitors | 1% of 390,000 active
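Fluorescent replication assay read twice, at 0 min and 10 min after adding 50 nM (final) substrate. Enzyme (10 nM) and compounds were first incubated 15 min at room temperature; enzyme-free buffer wells were negative controls.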
FEN1 inh-1 = inhibitors of human flap endonuclease 1. Potency, µM (highest dose often 114 µM), actives largely listed as inhibitors. 0.35% of 390,000 active. Recombinant FEN1 flap cleavage, fluorescence, 15 min. AID 588795. P39748; note: nearly all actives have a fitted effect of over 65% in size
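With each library titrated from low to high concentration, compounds met 10 nM FEN1 for 15 min at room temperature before 50 nM substrate was added; readings at 0 and 15 min fed four-parameter Hill curve fits.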
PGK validate = blocks T. brucei phosphoglycerate kinase | shares compounds with Pol kappa inh-1 | AID 686980 | Potency, µM (doses to about 57.5 µM), usual class: inhibitors | 79% of 500 active | TbPGK coupled GAPDH assay, Kinase-Glo luminescence; note: nearly all actives have a fitted effect of over 65% in size
Pol iota confirm = Inhibitors of human DNA polymerase iota, confirmation; shares compounds with Pol kappa inh-1; Pol iota primer extension, TAMRA/BHQ fluorescence; Potency, µM, actives largely listed as inhibitors; 77% of 1,500 active; AID 720496
Pol kappa inh-2 = confirmation of human DNA polymerase kappa inhibitors. shares compounds with Pol eta inh-1. purified Pol-kappa, fluorescent strand-displacement substrate. Potency, µM, actives largely listed as inhibitors. 76% of 920 active. AID 720501
Pol eta inh-2 = confirmation of human DNA polymerase eta inhibitors. shares compounds with Pol eta inh-1. Pol eta primer extension, TAMRA/BHQ fluorescence, 10 min. Potency, µM, most hits filed as inhibitors. 64% of 2,600 active. AID 720502
FEN1 inh-2 = confirmation of human FEN1 inhibitors. 79% of 880 active. AID 720498. Potency, µM, hits mostly inhibitors. FEN1 flap cleavage, TAMRA/BHQ2 fluorogenic DNA substrate. shares compounds with FEN1 inh-1; note: nearly all actives have a fitted effect of over 60% in size
WRN helicase inh-2 = WRN helicase inhibition, cherry-pick retest; shares compounds with WRN helicase inh-1; WRN helicase DNA unwinding, fluorescence kinetic; Potency, µM (doses to about 57.1 µM), most hits filed as inhibitors; 63% of 610 active; AID 720497; note: nearly all actives have a fitted effect of over 65% in size
TO DNA binding = binds DNA, flagged in WRN inhibitor counterscreen; shares compounds with WRN helicase inh-1; thiazole orange DNA binding displacement, fluorescence; AID 720499; Potency, µM (series often up to 57.1 µM), most hits filed as inhibitors; 10% of 610 active;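 note: drop in dye fluorescence marks compound binding to DNA; nearly all actives have a fitted effect of over 60% in size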
BLM helicase inh = blocks human BLM helicase in WRN counterscreen | shares compounds with WRN helicase inh-1 | Recombinant BLM helicase DNA unwinding, red fluorescence | Potency, µM (titrated, usually from 57.1 µM), usual class: inhibitors | 60% of 610 active | AID 720503; note: nearly all actives have a fitted effect of over 60% in size
A number is an active result; 0 = inactive; ? = inconclusive; - = no result given; [ ] = dose if it differs, or a comment. Sampled rows, rich in hits. Any-hit rate of the full collection: about 2.4%. Calls come from the whole dose curve; as a rule, active = well fitted curve in the direction sought with a large enough effect; inconclusive = small, poorly fitted or top-dose-only effect, or another doubt; inactive = no such curve, though single readings can be large; an effect the other way counts as inactive or inconclusive.

SMILES	Pol beta inh	Pol kappa inh-1	Pol eta inh-1	WRN helicase inh-1	Pol iota inh	FEN1 inh-1	Pol eta inh-2	others
NC(=NCCc1ccc(I)cc1)SCCCc1cnc[nH]1	-	0[19.4 µM]	-	-	-	-	-
COc1cccc2c1C(=O)c1c(O)c3c(c(O)c1C2=O)CC(O)(C(C)=NO)CC3OC1CC(N)C(O)C(C)O1 (stereo unspecified)	-	?	17.8µM	2.67µM	79.4µM	?	42.6	Pol iota confirm=21.2;FEN1 inh-2=30.1;WRN helicase inh-2=21.5µM;TO DNA binding=0;BLM helicase inh=21.5µM
O=C(N[C@@H]1CN2CCC1CC2)c1cc(Cl)cc2[nH]cnc12	-	0	-	-	-	-	-
CCCCn1c(NC(=O)c2ccc(Br)o2)c(C(=O)OCC)c2nc3ccccc3nc21	?	0	22.4µM	?	?	0	19	Pol iota confirm=42.3
NN=C1C(Cl)=C(Cl)C(Cl)=C1Cl	-	-	?	0[11.6 µM]	-	-	?	Pol iota confirm=67;Pol kappa inh-2=?
CC1C(=O)OC2C1CC[C@@]1(C)C=CC(=O)[C@@]3(C)O[C@@]213 (stereo partly specified)	-	0	-	-	-	-	-
C[C@H](NC(=O)[C@@H](N)Cc1ccc(O)cc1)C(=O)N[C@@H](Cc1ccccc1)C(=O)N[C@@H](Cc1ccccc1)C(N)=O	-	0[19.4 µM]	-	-	-	-	-
CC(=O)OCOCC(=O)OCO[P+](=O)C(OCOC(C)=O)c1cc([N+](=O)[O-])ccc1Oc1ccc(Br)cc1 (stereo unspecified)	-	0[19.4 µM]	-	-	-	-	-
CCN(CC)C(=O)N[C@H]1C=C2c3cccc4[nH]cc(c34)C[C@@H]2N(C)C1	-	0[12 µM]	-	-	-	-	-
Cc1cc(/C=C2\C(=O)NC(=O)N(c3ccccc3F)C2=O)c(C)n1-c1cc(C(=O)O)cc(C(=O)O)c1	10µM	?	3.16µM	39.8µM	?	?	7.57	PGK validate=?;Pol iota confirm=18.9;WRN helicase inh-2=?;TO DNA binding=0;BLM helicase inh=0
O=C1NC(=S)NC(=O)C12C(c1ccc(F)cc1)NC(=S)NC2c1ccc(F)cc1 (stereo unspecified)	0	0	39.8µM	0	0	0	?
CCCCC(=O)N/N=C/c1c(O)n(Cc2ccco2)c(=O)[nH]c1=O	?	0	?	0	?	0	-
CSc1nc(N)c(N=Nc2ccc([As](=O)(O)O)cc2)c(=O)[nH]1	35µM	0	50µM	0[11.6 µM]	8.9µM	0	76	Pol iota confirm=42;FEN1 inh-2=76
Cc1cc(/C=C2\C(=O)NC(=O)N(c3ccc(Cl)cc3)C2=O)c(C)n1C	0	0	0	0	0	0	-
CN1/C(=C\C=C2C(=O)NC(=S)NC2=O)C(C)(C)c2ccccc21	?	0	79µM	0	0	40µM	85	Pol iota confirm=?;Pol kappa inh-2=60;FEN1 inh-2=76
O=C1NC(=O)N(Cc2ccco2)C(=O)/C1=C/c1cccn1CCOc1ccccc1Cl	25.1µM	?	14.1µM	?	11.2µM	0	30.1	Pol iota confirm=67;Pol kappa inh-2=59.7
N/C(=N\N=C/c1ccc(-c2ccc(O)c(C(=O)O)c2)o1)N[N+](=O)[O-]	3.55µM	8.91µM	4.47µM	25.1µM	3.55µM	50.1µM	4.26	PGK validate=6.51µM;Pol iota confirm=2.99;Pol kappa inh-2=2.99;WRN helicase inh-2=7.64µM;TO DNA binding=?;BLM helicase inh=6.81µM
C=CCN1CC[C@@]23c4c5ccc(O)c4O[C@H]2/C(=N\N=C2/CC[C@@]4(O)[C@H]6Cc7ccc(O)c8c7[C@@]4(CCN6CC=C)[C@@H]2O8)CC[C@]3(O)[C@@H]1C5	-	0[19.4 µM]	-	-	-	-	-
CNC(CC(C)C)C(=O)NC1C(=O)NC(CC(N)=O)C(=O)NC2C(=O)NC3C(=O)NC(C(=O)NC(C(=O)O)c4cc(O)cc(O)c4-c4cc3ccc4O)C(O)c3ccc(c(Cl)c3)Oc3cc2cc(c3OC2OC(CO)C(O)C(O)C2OC2CC(C)(N)C(O)C(C)O2)Oc2ccc(cc2Cl)C1O (stereo unspecified)	-	0	0	0	0	0	-
CCN1C(=O)NC(=O)/C(=C\c2cn(CC(=O)O)c3ccccc23)C1=O	0	-	-	-	-	-	-
O=C(O)Cn1cc(/C=C2\C(=O)NC(=O)N(Cc3ccco3)C2=O)c2ccccc21	10µM	20µM	1.6µM	40µM	4.5µM	79µM	4.8	PGK validate=8.2µM;Pol iota confirm=3.4;FEN1 inh-2=67
Cc1cccc(N2C(=O)/C(=C/c3ccc(N4CCN(C)CC4)o3)C(=O)NC2=S)c1C	0	?	20µM	32µM	?	0	30	Pol iota confirm=60;Pol kappa inh-2=8.4;FEN1 inh-2=85
CCc1ccc(N2C(=O)NC(=O)/C(=C\C=C\c3ccco3)C2=O)cc1	?	35.5µM	20µM	?	7.08µM	22.4µM	30.1	Pol iota confirm=37.7;Pol kappa inh-2=15
Cc1cc(/C=C2\C(=O)NC(=O)N(c3ccccc3)C2=O)c(C)n1-c1ccc(C(=O)O)c(Cl)c1	22.4µM	?	10µM	0[11.6 µM]	?	0	33.8	Pol kappa inh-2=18.9
CC(C)c1ccc(N2C(=O)NC(=O)/C(=C/C=C/c3ccco3)C2=O)cc1	32µM	40µM	11µM	50µM	13µM	?	30	Pol iota confirm=75
O=C1NC(=O)C(=Cc2ccc(-c3ccccc3[N+](=O)[O-])o2)C(=O)N1	0	0	0	?	?	?	-
CN1Cc2c(ccc3c2OCO3)[C@@H]2[C@@H](O)Cc3cc4c(cc3[C@@H]21)OCO4	-	0[12 µM]	-	-	-	-	-
NS(=O)(=O)c1ccc(-c2ccc(C=C3C(=O)NC(=O)NC3=O)o2)cc1	0	0	0	0[11.6 µM]	?	?	-
COc1cccc2c1C13CC[N+]4(CC5CC5)CO[C@]1(CCC(=O)C3)C4C2	-	0[19.4 µM]	-	-	-	-	-
O=c1ccc2cc(O[C@H]3OC(CO)C(O)C(O)C3O)c(O)cc2o1 (stereo partly specified)	-	0	-	-	-	-	-

Compound activity as filed in PubChem BioAssay.
